The list is not random: actives were taken first. Their share in the collection is about 0.99%.
C-LANA FP = inhibitors of KSHV LANA C-terminal domain DNA binding; MBP-C-LANA/FAM-LBS DNA binding, fluorescence polarization; inhibition, % at 9 µM; actives 0.078% (n = 340,000); AID 504423;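 active = highest replicate inhibition at or above 60% at 9 µM, even if other replicates fall short; inactive = all replicates below 60% inhibition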;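 also: 0% = neutral control wells and 100% = 4 µM acridine orange control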
Keap1 Nrf2 FP = disrupts human Keap1 binding to Nrf2 peptide; Keap1 Kelch-Nrf2 peptide fluorescence polarization, 1536-well; inhibition, % at 9.4 µM; actives 0.15% (n = 340,000); AID 504523; in the data active = inhibition above about 12%;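 also: human Keap1 Kelch domain with fluorescein labeled Nrf2 9mer peptide probe; 0% = neutral control wells and 100% = peptide positive control; higher means more block of Keap1 binding to Nrf2 peptide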
LANA-H2B inh = blocks KSHV LANA binding to histone H2A/H2B. Q9QR71. cell-free LANA-H2A/H2B peptide, fluorescence polarization. inhibition, % (concentration not given with the values). actives 0.6% (n = 320,000); in the data active = inhibition mostly above about 10%, no sharp cut-off; inactive = mostly below about 6.7%
cardiac RTF act = cardiac RTF calcium sensitization; actives 0.24% (n = 340,000); P19429+P45379; activation, % at 7.2 µM; IANBD-labeled TnC RTF fluorescence at EC20 calcium; 0% EC20 calcium, 100% full calcium;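 active = activation above the mean over all tested compounds plus 3 SD, cut at about 30% in these data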;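 also: rise in fluorescence read as greater calcium sensitivity of cardiac thin filaments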
Cardiac RTF inh = cardiac RTF calcium desensitization | P19429+P45379 | IANBD-labeled cardiac RTF, Ca2+ fluorescence | inhibition, % at 7.15 µM | actives 0.12% (n = 340,000);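 active = inhibition above the mean inhibition of all tested compounds plus 3 SD, cut at about 17% in these data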;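 also: assay run at fixed EC70 calcium of 1.6 mM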
Keap1 Kelch bind = binds and thermally shifts human Keap1 Kelch domain; Keap1 Kelch thermal shift, delta Tm; active compounds read high; shares compounds with Keap1 Nrf2 FP; max delta Tm, degrees C; AID 651823; actives 8% (n = 400); in the data active = max delta Tm above about 0.48 degrees C
* hit, by the source's call; · = no result given.

SMILES | C-LANA FP | Keap1 Nrf2 FP | LANA-H2B inh | cardiac RTF act | Cardiac RTF inh | Keap1 Kelch bind
COC(=O)c1ccc(OC(=O)CN2C(=O)c3ccccc3C2=O)cc1 | 25 | 57* | -2 | -2 | -6 | -0.1
Cc1cc(-c2cccs2)c2c(N)c(C(=O)c3ccc4c(c3)OCO4)sc2n1 | 13 | -2 | 2 | 10 | -20 | ·
Cc1snc(S(=O)(=O)/C(C#N)=N/Nc2cccc(C(F)(F)F)c2)c1C#N | -2 | 12* | 1 | -14 | 0 | 0.19
NC(=O)c1sc2nc3c(c(-c4ccco4)c2c1N)CCCC3 | 1 | 4 | 2 | 3 | -7 | ·
C[C@H]1CN=C(Nc2ccccc2)N1CCC1CCCCC1 | 2 | -7 | 0 | 0 | 9 | ·
CCCCn1c(SC(C)C(N)=O)nc2cc(C(=O)OC)ccc2c1=O (stereo unspecified) | 0 | -4 | 0 | -3 | -21 | ·
CCN(CC)c1ccc(/C=N/NC(=O)c2c(Cl)cnn2C)c(O)c1 | -2 | 22* | -3 | 2 | -17 | -0.15
CCCn1nc(-c2ccccc2)c2nc3ccccc3nc21 | · | · | 21 | · | · | ·

Source: PubChem (several laboratories)
